# Measured values from PubChem BioAssay (EPA / NIEHS).
# Active and inactive are the calls of the source. Rule for the calls: active = hit-call score of the fitted dose curve at least 0.9, where 1 is the maximum; inactive = score below 0.9.
# Experiments:
# [1] = CEETOX_H295R_ESTRADIOL: CeeTox H295R High-throughput Steroidogenesis Assay for Estradiol (AID 2283440); details: actives raise or lower the signal;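 note: estradiol secreted into medium quantified by LC-MS/MS after dansyl derivatisation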
# In short: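 Readout is estradiol in conditioned medium, quantified by reverse-phase HPLC-MS/MS against a 7-point standard curve. Cells: H295R, forskolin-stimulated, then dosed 48 h in 0.1% DMSO; activity fitted in both directions relative to DMSO.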
# [2] = CEETOX_H295R_ESTRONE: CeeTox H295R High-throughput Steroidogenesis Assay for Estrone (AID 2283441); details: actives raise or lower the signal;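 for AC50: human adrenal H295R cells prestimulated with forskolin for two days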
# In short: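 Estrone secreted into medium quantified by LC-MS/MS after dansyl chloride derivatization, following 48 h chemical exposure (0.1% DMSO final) of forskolin-prestimulated (10 uM, 48 h) H295R cells; gain or loss fitted against DMSO; MTT viability in same wells.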
# [3] = CEETOX_H295R_PROG: CeeTox H295R High-throughput Steroidogenesis Assay for Progesterone (PROG) (AID 2283442); details: actives raise or lower the signal;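 for AC50: human H295R adrenal cells primed with 10 µM forskolin before dosing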
# In short: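 Measured analyte is progesterone secreted by H295R cells at 48 h of chemical treatment, following 10 uM forskolin priming. Quantitation used HPLC-MS/MS against a 7-point standard curve; cytotoxicity was checked by MTT absorbance.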
# [4] = read-out: Fatty acid synthase (Homo sapiens) (UniProt P49327); assay: LTEA_HepaRG_FASN: Life Technologies and Expression Analysis (LTEA) Assay for Fatty Acid Synthase (FASN) using HepaRG (AID 2283448); details: mRNA level, 48 h; actives raise or lower the signal;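 for AC50: differentiated human HepaRG liver cells in serum-free induction medium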
# In short: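 Cells were plated, cultured 48 h, switched to serum-free induction medium, then dosed in duplicate (max 100 uM, half-log dilutions, 0.5% DMSO) for 48 h. RNA was then isolated and FASN quantified by qRT-PCR.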
# [5] = read-out: Cyclin D2 (CCND2), CCND2 (gene 894); assay: LTEA_HepaRG_CCND2: Life Technologies and Expression Analysis (LTEA) Assay for Cyclin D2 (CCND2) using HepaRG (AID 2283449); details: mRNA level, 48 h; actives raise or lower the signal
# In short: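 CCND2 transcript levels, quantified by qRT-PCR and normalised to three housekeeping genes, were fitted bidirectionally against 0.5% DMSO. HepaRG cultures were dosed 48 h in duplicate with an 8-point half-log series up to 100 uM.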
# [6] = read-out: Cyclin Dependent Kinase Inhibitor 1A (CDKN1A), CDKN1A (gene 1026); assay: LTEA_HepaRG_CDKN1A: Life Technologies and Expression Analysis (LTEA) Assay for Cyclin Dependent Kinase Inhibitor 1A (CDKN1A) using HepaRG (AID 2283450); details: mRNA level, 48 h; actives raise or lower the signal
# In short: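 Gain or loss of CDKN1A transcript is scored by bidirectional fitting against 0.5% DMSO vehicle. Human HepaRG cultures receive chemicals for 48 h across an 8-point series peaking at 100 uM; expression comes from qRT-PCR.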
# [7] = read-out: Cyclin D1 (CCND1), CCND1 (gene 595); assay: LTEA_HepaRG_CCND1: Life Technologies and Expression Analysis (LTEA) Assay for Cyclin D1 (CCND1) using HepaRG (AID 2283451); details: mRNA level, 48 h; actives raise or lower the signal;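 for AC50: differentiated human HepaRG liver cells in serum-free induction medium; TaqMan qRT-PCR transcript level normalised to ACTB GAPDH and POLR2A housekeeping genes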
# In short: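 Expression change is measured by qRT-PCR in HepaRG cells after 48 h treatment across eight concentrations topping at 100 uM, with duplicate wells and DMSO (0.5%) serving as baseline for bidirectional fitting.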
# [8] = read-out: catalase (CAT), CAT (gene 847); assay: LTEA_HepaRG_CAT: Life Technologies and Expression Analysis (LTEA) Assay for catalase (CAT) using HepaRG (AID 2283452); details: mRNA level, 48 h; actives raise or lower the signal;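 for AC50: TaqMan qRT-PCR signal normalized to ACTB GAPDH and POLR2A housekeeping genes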
# In short: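 Expression of CAT was quantified by TaqMan qRT-PCR with ACTB/GAPDH/POLR2A normalization after 48 h chemical exposure of HepaRG. Eight-point half-log series, top 100 uM, in 0.5% DMSO; gain or loss fitted against vehicle.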
# [9] = read-out: Cytochrome P450 (CYP1A1), CYP1A1 (gene 1543); assay: LTEA_HepaRG_CYP1A1: Life Technologies and Expression Analysis (LTEA) Assay for Cytochrome P450 (CYP1A1) using HepaRG (AID 2283454); details: mRNA level, 48 h; actives raise or lower the signal
# In short: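 Using HepaRG cultures with 0.5% DMSO as vehicle, eight-concentration exposures (max 100 uM) lasted 48 h. Transcript levels were measured by TaqMan qRT-PCR and normalized to ACTB, GAPDH and POLR2A.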
# [10] = read-out: CFLAR gene, CFLAR (gene 8837); assay: LTEA_HepaRG_CFLAR: Life Technologies and Expression Analysis (LTEA) Assay for CFLAR gene using HepaRG (AID 2283455); details: mRNA level, 48 h; actives raise or lower the signal
# In short: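 Transcript level by qRT-PCR (normalized to ACTB, GAPDH and POLR2A) after 48 h chemical exposure of HepaRG cells, top concentration 100 uM with half-log steps, 0.5% DMSO vehicle, duplicates; fitted bidirectionally against DMSO baseline.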
# [11] = read-out: Forkhead box O1 (FOXO1), FOXO1 (gene 2308); assay: LTEA_HepaRG_FOXO1: Life Technologies and Expression Analysis (LTEA) Assay for Forkhead box O1 (FOXO1) using HepaRG (AID 2283456); details: mRNA level, 48 h; actives raise or lower the signal
# In short: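 FOXO1 transcript quantified by qRT-PCR after 48 h chemical exposure (top 100 uM, half-log steps, 0.5% DMSO) of HepaRG cells, housekeeping-normalized (ACTB/GAPDH/POLR2A). Changes fitted in both directions relative to vehicle.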
# [12] = read-out: growth arrest and DNA damage 45 (GADD45A), GADD45A (gene 1647); assay: LTEA_HepaRG_GADD45A: Life Technologies and Expression Analysis (LTEA) Assay for growth arrest and DNA damage 45 (GADD45A) using HepaRG (AID 2283458); details: mRNA level, 48 h; actives raise or lower the signal
# In short: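 Transcript induction or loss, quantified by TaqMan qRT-PCR against three housekeeping genes, is the read-out. HepaRG cells received chemicals for 48 h across eight half-log concentrations from 100 uM in 0.5% DMSO; gain and loss fitted relative to DMSO.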
# [13] = read-out: Forkhead box O3 (FOXO3), FOXO3 (gene 2309); assay: LTEA_HepaRG_FOXO3: Life Technologies and Expression Analysis (LTEA) Assay for Forkhead box O3 (FOXO3) using HepaRG (AID 2283459); details: mRNA level, 48 h; actives raise or lower the signal
# In short: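 FOXO3 transcript measured by qRT-PCR (normalized to ACTB, GAPDH, POLR2A) after 48 h exposure of HepaRG cells in serum-free induction medium. Duplicates, eight half-log concentrations up to 100 uM, 0.5% DMSO; gain or loss fitted against DMSO.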
# [14] = read-out: ABC Transporter (ABCC3), ABCC3 (gene 8714); assay: LTEA_HepaRG_ABCC3: Life Technologies and Expression Analysis (LTEA) Assay for ABC Transporter (ABCC3) using HepaRG (AID 2283462); details: mRNA level, 48 h; actives raise or lower the signal
# In short: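 Transcriptional change of ABCC3 in HepaRG after 48 h treatment, determined by qRT-PCR normalized to endogenous controls. Concentrations spanned eight half-log steps to 100 uM in 0.5% DMSO.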
# [15] = read-out: Tumor necrosis factor receptor superfamily member 6 (Homo sapiens) (UniProt P25445); assay: LTEA_HepaRG_FAS: Life Technologies and Expression Analysis (LTEA) Assay for Fas cell surface death receptor (FAS) using HepaRG (AID 2283447); details: mRNA level, 48 h; actives raise or lower the signal
# In short: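 FAS transcript level was measured by TaqMan qRT-PCR against three housekeeping genes after 48 h chemical exposure. Cells were HepaRG, 0.5% DMSO vehicle, with a top concentration of 100 uM and half-log dilutions over eight points, in duplicate.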
# [16] = read-out: flavin-containing dimethylaniline monooxygenases 3 (FMO3), FMO3 (gene 2328); assay: LTEA_HepaRG_FMO3: Life Technologies and Expression Analysis (LTEA) Assay for flavin-containing dimethylaniline monooxygenases 3 (FMO3) using HepaRG (AID 2283453); details: mRNA level, 48 h; actives raise or lower the signal;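 for AC50: differentiated human HepaRG liver cells in serum-free induction medium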
# In short: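 FMO3 transcript quantified by TaqMan qRT-PCR against three housekeeping genes after 48 h chemical exposure of HepaRG cells. Eight-point half-log series, top 100 uM, 0.5% DMSO vehicle; phenobarbital 1mM induction control; up- or down-regulation fitted.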
# [17] = read-out: ABC Transporter (ABCB1), ABCB1 (gene 5243); assay: LTEA_HepaRG_ABCB1: Life Technologies and Expression Analysis (LTEA) Assay for ABC Transporter (ABCB1) using HepaRG (AID 2283460); details: mRNA level, 48 h; actives raise or lower the signal
# In short: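 ABCB1 transcript level measured by TaqMan qRT-PCR against three housekeeping genes after 48 h chemical exposure of differentiated HepaRG cells. Top concentration 100 uM, half-log steps, eight points, 0.5% DMSO vehicle; bidirectional fit relative to DMSO.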
# [18] = read-out: growth arrest and DNA damage 45 (GADD45B), GADD45B (gene 4616); assay: LTEA_HepaRG_GADD45B: Life Technologies and Expression Analysis (LTEA) Assay for growth arrest and DNA damage 45 (GADD45B) using HepaRG (AID 2283461); details: mRNA level, 48 h; actives raise or lower the signal
# In short: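 Human HepaRG monolayers receive chemicals for 48 h at eight half-log concentrations, highest 100 uM, in 0.5% DMSO. Expression is measured by TaqMan qRT-PCR and normalized to ACTB, GAPDH and POLR2A.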
# [19] = read-out: ABC Transporter (ABCB11), ABCB11 (gene 8647); assay: LTEA_HepaRG_ABCB11: Life Technologies and Expression Analysis (LTEA) Assay for ABC Transporter (ABCB11) using HepaRG (AID 2283463); details: mRNA level, 48 h; actives raise or lower the signal
# In short: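 ABCB11 transcript levels quantified by TaqMan qRT-PCR against three housekeeping genes after 48 h chemical exposure of HepaRG cultures. Concentrations up to 100 uM in half-log steps, 0.5% DMSO vehicle; both induction and suppression scored.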
# Sequence of Fatty acid synthase (Homo sapiens) (P49327 whole entry, looked up): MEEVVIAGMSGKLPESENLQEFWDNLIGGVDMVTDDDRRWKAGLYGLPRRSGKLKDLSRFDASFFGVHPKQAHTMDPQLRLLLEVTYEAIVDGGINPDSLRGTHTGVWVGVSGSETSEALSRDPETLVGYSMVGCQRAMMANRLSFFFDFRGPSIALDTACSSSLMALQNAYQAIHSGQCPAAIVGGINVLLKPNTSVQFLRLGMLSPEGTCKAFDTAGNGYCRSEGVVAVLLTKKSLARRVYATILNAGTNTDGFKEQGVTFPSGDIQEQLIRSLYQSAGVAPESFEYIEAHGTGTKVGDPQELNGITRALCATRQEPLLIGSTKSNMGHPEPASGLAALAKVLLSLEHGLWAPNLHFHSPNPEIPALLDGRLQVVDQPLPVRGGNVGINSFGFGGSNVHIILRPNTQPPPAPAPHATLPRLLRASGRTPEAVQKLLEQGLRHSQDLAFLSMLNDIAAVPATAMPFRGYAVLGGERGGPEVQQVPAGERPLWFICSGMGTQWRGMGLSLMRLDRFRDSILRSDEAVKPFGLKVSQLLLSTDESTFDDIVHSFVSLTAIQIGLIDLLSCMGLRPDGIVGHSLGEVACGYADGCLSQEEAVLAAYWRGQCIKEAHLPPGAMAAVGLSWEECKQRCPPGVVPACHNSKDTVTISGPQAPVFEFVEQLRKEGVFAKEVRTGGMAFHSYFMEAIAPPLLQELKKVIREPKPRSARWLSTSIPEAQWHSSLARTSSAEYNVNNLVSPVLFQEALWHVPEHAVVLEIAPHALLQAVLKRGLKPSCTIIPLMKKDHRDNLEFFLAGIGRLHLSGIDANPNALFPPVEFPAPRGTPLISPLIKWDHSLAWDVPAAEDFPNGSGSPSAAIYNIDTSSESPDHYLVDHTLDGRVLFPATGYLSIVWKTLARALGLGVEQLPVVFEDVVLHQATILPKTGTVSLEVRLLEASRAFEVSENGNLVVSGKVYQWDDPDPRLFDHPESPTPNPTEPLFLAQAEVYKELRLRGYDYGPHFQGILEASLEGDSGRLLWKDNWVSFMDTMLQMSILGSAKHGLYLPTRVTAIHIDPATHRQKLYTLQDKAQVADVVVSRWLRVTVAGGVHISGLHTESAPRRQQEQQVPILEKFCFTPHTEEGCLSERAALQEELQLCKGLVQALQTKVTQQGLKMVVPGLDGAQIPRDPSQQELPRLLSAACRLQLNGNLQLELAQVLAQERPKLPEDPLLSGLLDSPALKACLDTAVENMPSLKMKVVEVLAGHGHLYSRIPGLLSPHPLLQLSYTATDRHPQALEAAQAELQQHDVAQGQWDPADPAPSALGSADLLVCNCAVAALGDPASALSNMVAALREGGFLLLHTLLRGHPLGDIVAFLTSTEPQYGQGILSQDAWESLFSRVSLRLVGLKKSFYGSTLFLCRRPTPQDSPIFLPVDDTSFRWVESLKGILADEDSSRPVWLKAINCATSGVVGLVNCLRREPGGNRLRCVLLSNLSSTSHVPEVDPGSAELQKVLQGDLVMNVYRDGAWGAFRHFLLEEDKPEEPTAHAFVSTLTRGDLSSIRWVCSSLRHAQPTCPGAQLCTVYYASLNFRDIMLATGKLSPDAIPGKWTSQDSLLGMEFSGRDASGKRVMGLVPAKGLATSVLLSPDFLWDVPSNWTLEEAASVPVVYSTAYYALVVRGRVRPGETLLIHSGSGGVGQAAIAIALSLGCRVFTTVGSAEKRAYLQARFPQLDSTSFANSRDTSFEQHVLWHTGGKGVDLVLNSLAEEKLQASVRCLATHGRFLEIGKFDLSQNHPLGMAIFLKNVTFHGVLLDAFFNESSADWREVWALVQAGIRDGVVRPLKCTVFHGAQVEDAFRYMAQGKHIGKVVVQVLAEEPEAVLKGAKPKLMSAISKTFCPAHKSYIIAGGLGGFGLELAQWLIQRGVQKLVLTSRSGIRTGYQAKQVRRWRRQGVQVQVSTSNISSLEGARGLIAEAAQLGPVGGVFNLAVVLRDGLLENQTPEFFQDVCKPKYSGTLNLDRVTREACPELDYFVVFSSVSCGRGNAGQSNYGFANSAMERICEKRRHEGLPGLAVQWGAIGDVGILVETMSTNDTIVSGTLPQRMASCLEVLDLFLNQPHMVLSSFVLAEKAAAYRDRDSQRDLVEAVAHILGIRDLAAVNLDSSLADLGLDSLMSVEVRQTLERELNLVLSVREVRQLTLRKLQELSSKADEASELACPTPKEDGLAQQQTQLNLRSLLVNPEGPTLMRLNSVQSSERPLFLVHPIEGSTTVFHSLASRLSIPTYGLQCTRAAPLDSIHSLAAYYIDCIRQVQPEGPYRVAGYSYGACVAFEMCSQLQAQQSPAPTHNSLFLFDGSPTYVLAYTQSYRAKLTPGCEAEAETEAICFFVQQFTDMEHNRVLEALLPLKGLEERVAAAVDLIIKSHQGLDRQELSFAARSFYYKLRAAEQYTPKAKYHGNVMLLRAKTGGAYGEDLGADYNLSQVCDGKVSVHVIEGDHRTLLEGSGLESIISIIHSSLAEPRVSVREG
smiles,measurement,setting,value
CC(=O)N1CCN(c2ccc(OC[C@H]3CO[C@](Cn4ccnc4)(c4ccc(Cl)cc4Cl)O3)cc2)CC1,outcome,[1],inactive
same,AC50,[2],1.47 µM (active)
same,outcome,[3],inactive
same,AC50,[4],26.1 µM (active)
same,outcome,[5],inactive
same,AC50,[6],12.3 µM (active)
same,AC50,[7],91.1 µM (active)
same,AC50,[8],13.1 µM (active)
same,AC50,[9],0.698 µM (active)
same,AC50,[10],74.2 µM (active)
same,AC50,[11],33.4 µM (active)
same,AC50,[12],12.5 µM (active)
same,AC50,[13],77.6 µM (active)
same,AC50,[14],91.8 µM (active)
CCN(Cc1cccc(S(=O)(=O)O)c1)c1ccc(C(=C2C=CC(=[N+](CC)Cc3cccc(S(=O)(=O)O)c3)C=C2)c2ccccc2S(=O)(=O)[O-])cc1,outcome,[15],inactive
same,outcome,[4],inactive
same,outcome,[5],inactive
same,outcome,[6],inactive
same,outcome,[7],inactive
same,outcome,[8],inactive
same,outcome,[16],inactive
same,AC50,[9],32.2 µM (active)
same,outcome,[10],inactive
same,outcome,[11],inactive
same,outcome,[12],inactive
same,outcome,[13],inactive
same,outcome,[17],inactive
same,outcome,[18],inactive
same,outcome,[14],inactive
same,outcome,[19],inactive
CN1C(=O)N(c2ccccc2Br)Cc2cnc(Nc3ccc4c(c3)OCC(CO)O4)nc21 (stereo not given),outcome,[1],inactive
same,AC50,[2],0.326 µM (active)
same,AC50,[3],0.661 µM (active)
same,AC50,[4],78.3 µM (active)
same,outcome,[5],inactive
same,AC50,[7],50 µM (active)
same,AC50,[8],67.2 µM (active)
same,AC50,[9],12.1 µM (active)
same,outcome,[10],inactive
same,AC50,[11],39.2 µM (active)
same,AC50,[12],0.0221 µM (active)
same,outcome,[13],inactive
same,AC50,[17],89.9 µM (active)
same,AC50,[14],28.6 µM (active)
same,AC50,[19],80.3 µM (active)
C[C@]12CC[C@@H]3c4ccc(O)cc4CC[C@H]3[C@@H]1CC[C@H]2O,AC50,[3],2 µM (active)
same,outcome,[15],inactive
same,outcome,[4],inactive
same,outcome,[5],inactive
same,outcome,[7],inactive
same,outcome,[8],inactive
same,AC50,[9],18.5 µM (active)
same,outcome,[10],inactive
same,outcome,[11],inactive
same,outcome,[12],inactive
same,outcome,[13],inactive
same,outcome,[17],inactive
same,outcome,[18],inactive
same,outcome,[14],inactive
same,AC50,[19],69 µM (active)
OC12N=C(c3ccccc3)SC1Cc1cc(Cl)ccc12 (stereo not given),outcome,[1],inactive
same,outcome,[2],inactive
same,outcome,[3],inactive
same,AC50,[4],2.18 µM (active)
same,outcome,[5],inactive
same,AC50,[7],9.92 µM (active)
same,AC50,[8],16.6 µM (active)
same,AC50,[16],15.7 µM (active)
same,AC50,[9],1.21 µM (active)
same,AC50,[10],5 µM (active)
same,outcome,[11],inactive
same,outcome,[12],inactive
same,AC50,[13],4.85 µM (active)
same,AC50,[17],17 µM (active)
same,AC50,[14],21 µM (active)
same,AC50,[19],16.7 µM (active)
Cc1cc2c(cc1C(F)(F)F)N(C(=O)Nc1ccc(Oc3cccnc3C)nc1)CC2,outcome,[1],inactive
same,outcome,[2],inactive
same,AC50,[3],0.257 µM (active)
same,outcome,[4],inactive
same,outcome,[5],inactive
same,outcome,[7],inactive
same,AC50,[8],46 µM (active)
same,AC50,[9],3.67 µM (active)
same,AC50,[10],72.6 µM (active)
same,AC50,[11],80.9 µM (active)
same,AC50,[12],78.1 µM (active)
same,outcome,[13],inactive
same,outcome,[17],inactive
same,AC50,[14],11.6 µM (active)
same,AC50,[19],3.86 µM (active)
COCC(C)OCC(C)OCC(C)O (stereo not given),outcome,[15],inactive
same,outcome,[4],inactive
same,outcome,[5],inactive
same,outcome,[6],inactive
same,outcome,[7],inactive
same,outcome,[8],inactive
same,outcome,[9],inactive
same,outcome,[10],inactive
same,outcome,[11],inactive
same,outcome,[12],inactive
same,outcome,[13],inactive
same,outcome,[17],inactive
same,outcome,[14],inactive
same,outcome,[19],inactive
